tim10-1 inh = inhibits growth of tim10-1 mutant yeast | S. cerevisiae tim10-1 ts strain growth, BacTiter-Glo, 24 h | inhibition, % at 20 µM | actives 2.2% (n = 330,000);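 active = inhibition of at least 40%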;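 note: mutant grown at 25 °C; 0% = DMSO wells with yeast and 100% = wells holding no yeast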
SKKanGAS inh = blocks kanamycin growth of S. pyogenes SKKanGAS strain. inhibition, % at 7.5 µM. AID 1662. BacTiter-Glo, 6 h. actives 1.3% (n = 300,000);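 active = mean replicate score, as percent of positive control median, at least 50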;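 note: strain carries kanamycin resistance gene driven by streptokinase promoter and grows in 40 µg/ml kanamycin; loss of luminescence reflects streptokinase promoter inhibition or plain growth inhibition; 0% = median of DMSO wells and 100% = positive control at its reference dose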
TIM10 inh = growth inhibitors of TIM10 yeast strain | S. cerevisiae TIM10 strain growth, BacTiter-Glo luminescence, 24 h | AID 463195 | inhibition, % at 10 µM | actives 1.4% (n = 330,000);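 active = inhibition of 40% or more at the single tested concentration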;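 note: wild-type TIM10 isogenic control strain grown at permissive 25 °C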
PfHsp90 yeast 2 = growth inhibition of yeast expressing Plasmodium Hsp90; S. cerevisiae expressing PfHsp90, BacTiter-Glo ATP, 48 h; yeast lacking PDR1 and PDR3 efflux regulators; actives 0.32% (n = 310,000); inhibition, % at 9.4 µM;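 active = every replicate shows inhibition above about 80%, whatever the replicate mean, limit read from the data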;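 note: 0% = DMSO neutral controls and 100% = 20 µM radicicol positive controls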
tim23-1 inh = growth inhibitors of tim23-1 mutant yeast. S. cerevisiae tim23-1 growth, BacTiter-Glo luminescence, 24 h. inhibition, % at 20 µM. actives 1.3% (n = 330,000);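 active = growth inhibition of the mutant yeast at or above 50%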;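 note: temperature-sensitive mutant grown at 25 °C; plate controls were DMSO-treated mutant yeast for no effect and medium wells lacking yeast for full effect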
NALP1 inh = NALP1 inhibition. S. cerevisiae NALP1/ASC/caspase-1 growth, X-gal OD620, 72 h. inhibition, % at 10 µM. actives 0.61% (n = 280,000). AID 2071; in the data active = inhibition mostly above about 24%, no sharp cut-off; inactive = mostly below about 32%
tim10-1 conf = tim10-1 yeast growth inhibition, confirmed | AID 463213 | inhibition, % at 20 µM | shares compounds with tim10-1 inh | actives 56% (n = 7,400) | S. cerevisiae tim10-1 ts strain growth, BacTiter-Glo, 24 h;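 active = inhibition of yeast growth at or above a set limit in either of two repeat tests at 20 µM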;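 note: tim10-1 mutant grown at permissive 25 °C to find synthetic lethal compounds; 0% = DMSO yeast wells and 100% = medium wells without yeast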
* hit, by the source's call; nt = no result shown. Sampled rows, rich in hits. Any-hit rate of the full collection: about 4.8%.

SMILES | tim10-1 inh | SKKanGAS inh | TIM10 inh | PfHsp90 yeast 2 | tim23-1 inh | NALP1 inh | tim10-1 conf
CN(C(=O)c1cccc(NC(=O)Cc2ccc(NC(=O)C3CCN(C(=O)C4CCCCC4)CC3)cc2)c1)C1CCCCC1 | nt | nt | nt | -14 | nt | nt | nt
CC(=O)c1cccc(NC(=S)NC(=O)c2cccc(Cl)c2)c1 | 45* | -2 | 21 | 1 | 37 | 21 | 15
CCc1ccc2c(CN3CCN(S(=O)(=O)c4cccs4)CC3)cc(=O)oc2c1 | 41* | 6 | 23 | 0 | 34 | nt | 29
COc1cccc(CN2CCN(S(=O)(=O)c3ccc(Br)cc3)CC2)c1 | 17 | -17 | 4 | nt | 21 | 3 | nt
O=S(=O)(c1ccc(N2CCC(c3ccc(Cl)cc3)=N2)cc1)N(CCO)CCO | 55* | 4 | 27 | -5 | 37 | 8 | 48*
O=C(c1nc2ccc(Cl)cn2c1CN1CCC(O)CC1)N1CCc2ccccc2C1 | 14 | 0 | 5 | 3 | 8 | 5 | nt
CN(C)CCCNS(=O)(=O)c1cc(Cl)c(Cl)cc1Cl | 6 | -8 | 7 | -19 | -17 | 6 | nt
Cc1ccc(-c2cc(C(=O)Nc3ccccc3C)c3ccccc3n2)o1 | 49* | 5 | 9 | nt | 14 | 8 | 26
CN(Cc1ccccc1)Cc1nc2c(c(=O)n(C)c(=O)n2C)n1Cc1ccc(Cl)cc1 | 40* | 7 | 29 | 48 | 31 | nt | 25
Cc1ccccc1NC(=S)Nc1ccccn1 | 47* | -4 | 13 | -8 | 35 | 20 | -5
O=C1S/C(=C/c2ccc(N3CCOCC3)o2)C(=O)N1Cc1ccc(F)cc1 | 42* | -1 | 24 | 26 | 25 | 9 | 50*
Cc1ccc(OCC(=O)N/N=C\c2cn(C)c3ccccc23)c([N+](=O)[O-])c1 | 41* | -2 | 13 | -14 | -3 | 5 | 15
C/C(=N\NC(=O)c1ccc(Cl)c(Cl)c1)c1ccccn1 | 52* | 92* | 23 | -28 | 49 | 7 | 47*
Cc1ccc(-n2nc(-c3cccs3)cc2C(=O)NCC2CCCO2)c(C)c1 (stereo not given) | 41* | 0 | 37 | -17 | 7 | 38 | 28
CC(=O)N1c2ccc(S(=O)(=O)N(C)c3cc(C)ccc3C)cc2CC1C (stereo not given) | 17 | -2 | 9 | -21 | 22 | 1 | nt
CCOc1ccc(N2C=Nc3ccc(OCC)cc3C2)cc1 | 42* | -7 | -1 | 26 | 33 | 36 | 25
C=CCN1CCN(C(=O)c2cc3c(s2)CCC(CC)C3)CC1 (stereo not given) | 16 | -2 | 3 | -15 | 12 | -2 | nt
Cc1ccc(NC(=O)c2ccccc2NC(=O)Cc2ccccc2)cc1 | 44* | -7 | 30 | -7 | 32 | 38 | 21
CCC(=O)Nc1nc2ccc3nc(C)sc3c2s1 | 48* | -4 | 23 | 14 | 21 | nt | 23
COc1ccc(C)cc1NC(=O)c1cc(S(=O)(=O)N2CCC3(CC2)OCCO3)ccc1F | 46* | -2 | 20 | -15 | 45 | 3 | 19
CC(=O)c1cc(Cl)ccc1OCC(=O)NC1CCCC1 | -15 | nt | -14 | nt | -3 | nt | nt
Cc1cccc(-c2cc3nc4c(c(N5CCCC(O)C5)n3n2)CCC4)c1 (stereo not given) | 47* | 8 | 16 | nt | 39 | 19 | 15
CCCCc1cc(=O)oc2cc(OCC(=O)NCc3ccccn3)ccc12 | 48* | -2 | 2 | -19 | 23 | 16 | -2
Cc1ccc(CN2CCN(C/C=C/c3ccc(F)cc3)CC2CCO)o1 (stereo not given) | -2 | -3 | -7 | -26 | -15 | -1 | nt
O=C(NC1CC1)C1CCCN1S(=O)(=O)c1ccc2ccccc2c1 (stereo not given) | 8 | 0 | -4 | nt | 14 | -19 | nt
SMILES | tim10-1 inh | SKKanGAS inh | TIM10 inh | PfHsp90 yeast 2 | tim23-1 inh | NALP1 inh | tim10-1 conf
O=C1CC(SCc2nc3ccccc3[nH]2)C(=O)N1c1ccc(Cl)cc1 (stereo not given) | 32 | 16 | 21 | 7 | 36 | -4 | nt
Cc1ccc(S(=O)(=O)N2CCOCC2)cc1C(=O)NCCN1C(=O)S/C(=C\c2ccccc2Cl)C1=O | 17 | -5 | 25 | 14 | 4 | 27 | nt
Cc1ccc2[nH]cc(C(=O)CN3CCN(C)CC3)c2c1 | -2 | -3 | -12 | 11 | -2 | -1 | nt
CC(OC(=O)COc1ccc(Nc2ccccc2)cc1)C(=O)N(C)c1ccccc1 (stereo not given) | 42* | 0 | 13 | 1 | 31 | nt | 30*
COCc1cc(C)nc(N)c1C#N | 10 | -3 | -2 | 20 | 2 | 0 | nt
N/C(=N\OC(=O)C(c1ccccc1)c1ccccc1)c1cccnc1 | 41* | 2 | -8 | -7 | 19 | 6 | 8
CC(C)(C)[C@H]1CCC(=O)N([C@H](CN=[N+]=[N-])Cc2ccccc2)CC1 | 41* | 5 | 19 | -12 | 36 | -2 | 24
COc1cc(C)c(-c2[nH]ncc2-c2csc(C)n2)c(O)c1 | 5 | -5 | -8 | nt | -1 | nt | nt
CCc1nc(C)cn1S(=O)(=O)c1ccc([N+](=O)[O-])cc1 | 17 | 6 | 6 | 9 | 20 | -4 | nt
O=C(Nc1cc(-c2nc3ncccc3o2)ccc1Cl)c1cccs1 | -3 | -7 | 2 | 6 | 32 | -6 | nt
CC1=C(Sc2ccccn2)C(=O)NC(C)(C)C1 | 11 | -3 | 4 | nt | 7 | -17 | nt
Oc1c(CN2CCCCC2)cc(COCc2ccccc2)c2cccnc12 | 23 | -2 | 5 | -8 | -17 | 4 | nt
CN(C1CCCCC1)S(=O)(=O)c1ccc(NC(=O)c2ccco2)cc1 | 44* | -4 | 11 | -14 | 42 | 1 | 29*
Cc1cccc(NC(=O)Nc2ccc(Br)cc2)n1 | -1 | -1 | 9 | 0 | 9 | 11 | nt
Cc1ccccc1NS(=O)(=O)c1ccc(OCC(=O)NCC2CCCO2)cc1 (stereo not given) | -2 | -2 | 4 | 5 | 3 | 21 | nt
COc1cc(C(=O)Nc2ccc3c(c2)OCCO3)ccc1OC(F)F | 22 | 5 | 8 | -10 | 26 | 15 | nt
CC(/C=C1\SC(=S)N(NC(=O)c2ccccc2C)C1=O)=C\c1ccccc1 | 3 | 6 | -1 | 3 | 7 | 17 | nt
CC(NO)C(C)(C)NO (stereo not given) | -14 | 4 | -2 | -4 | 0 | 3 | nt
Cc1cccc(C)c1-n1c(C)cc(/C=N\NC(=O)CC(=O)NC2CCCCC2)c1C | 41* | -5 | 22 | 17 | 22 | 24 | 27

Screening data deposited in PubChem BioAssay by several laboratories.
